Molecules are shown by their SMILES. This is part of a sample that, as a whole, favours compounds with a hit. Of some 83,000 tested, about 20% had one in any assay.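 How to read the values: 0–100, growth inhibition (40 = 60% inhibited); 0, no net growth; -100 to 0, cell death (-40 = 40% of starting cells died; -100 = all dead).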 A number with no mark means an inactive call. The source made the active and inactive calls. Rule for the calls: active = growth percent below 10; inactive = the rest.

Data on 17 molecules can be found in PubChem BioAssay (NCI).

This test deals with SR leukemia. Put plainly: NCI-60 one-dose screen, 48 h (100 = growth as untreated, 0 = no growth, -100 = all killed). Conditions: 10 µM unless noted.
Regarding `COc1ccc2[nH]c(C(=O)OCc3ccc4cccc(O)c4n3)cc2c1`, the growth is -3.51% (active).
For `CCOCC(O)(c1ccc(Cl)cc1)c1ccc(Cl)cc1`, the growth is 100%.
As for `Cc1cc(C)cc(NC(=O)Cn2nncc2CN2C(=O)CSC2=O)c1`, the growth was 118%.
Next, `Cc1ccc(NC(=O)Cn2nncc2CN2C(=O)CSC2=O)cc1C`: 124%; `COC(=O)/C=C/c1cc(OC(C)=O)c2c(c1)[C@@H](C(=O)OC)[C@H](c1ccc(OC(C)=O)c(OC(C)=O)c1)O2`: 10.8%; `N=c1n(Cc2ccccc2)c(N)cc(=O)n1Cc1ccccc1`: 1.6% (active).
`CC(C)[C@H](CN)NC[C@H](C)NS(=O)(=O)c1ccc(C(C)(C)C)cc1`: the growth was 110%.
Turning to `COc1ccc(/C(=C\c2ccc3c(c2)OCO3)C(=O)Nc2nc3ccccc3s2)cc1`, the growth is 81.7%.
`Cc1ccc(-c2cnc3sc4ccc(Cl)cc4n23)cc1`: the growth is 111%.
Next, `COc1cc(C2Nc3ccccc3S2)cc(CN2CCOCC2)c1O` (configuration not stated): 49%.
For `CC1=C(O)C(=O)C(c2c(C)cc(C)c(Br)c2C)=C(O)C1=O`, the growth is 48.9%.
As to `CC(C)OC(=O)c1ccc([N+](=O)[O-])cc1`, the growth was 102%.
Take `COc1cc(CN2CCO[C@H](COc3cccc(F)c3)C2)ccc1Cl`: the growth was 50.8%.
Next, `COc1cc(NC(C)CCCN)c2ncccc2c1Oc1ccc(Cl)cc1` (configuration not stated): 53.2%; `OC(c1cc(-c2ccc(C(F)(F)F)cc2)nc(-c2ccc(C(F)(F)F)cc2)c1)C1CCCCN1` (configuration not stated): -64.8% (active); `C=CCn1c(C)nc2cc(Nc3nc(Nc4ccc5nc(C)n(CC=C)c5c4)nc4ccccc34)ccc21`: 106%.
As for `Fc1ccc2c(CN3CCO[C@H](COc4cccc(Cl)c4)C3)c[nH]c2c1`, the growth was 37.3%.
